# Screens: PubChem, several laboratories
# EWS-Fli inh: inhibitors of EWS/Fli oncoprotein transcriptional activity. A673 NR0B1-luciferase reporter, viability-normalised. inhibition, % at 12.6 µM. 350,000 tested, 0.67% active;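 active = mean inhibition of at least 50% after viability correction, with every replicate also passing that limit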;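 note: firefly luciferase signal divided by Alamar Blue viability fluorescence both relative to DMSO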
# LGR2 inh: inhibitors of bursicon-induced Drosophila LGR2 receptor cAMP signaling; HEK293 LGR2, CRE-luciferase, bursicon-stimulated, 4 h; inhibition, % at 9.99 µM; 380,000 tested, 0.35% active;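 active = drop in luminescence signal, shown as inhibition above about 50% in the replicate tests, limit read from the data, passing the limit was not always enough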;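 note: agonist challenge used bursicon conditioned medium at about half maximal strength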
# EBV LMP1 NFkB: Epstein-Barr LMP1 NF-kappaB reporter inhibition | LMP1-induced NF-kappaB luciferase reporter cells, luminescence | inhibition, % at 12.5 µM | 350,000 tested, 0.69% active | AID 504558; in the data active = inhibition above about 41%;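 note: 0% = neutral control wells and 100% = reference inhibitor control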
# TWEAK-Fn14 inh: blocks TWEAK-Fn14 interaction in a reporter cell assay. TWEAK-stimulated Fn14 reporter cells, luciferase luminescence, 8 h. AID 1159606. inhibition, % at 10 µM. 360,000 tested, 2% active; in the data active = inhibition above about 50%
# PAX8 inh HTS: lowers PAX8-driven luciferase in RMG-I cells; inhibition, % at 12.6 µM; 360,000 tested, 1.2% active; RMG-I TPO-luciferase reporter, SteadyGlo, 24 h;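 active = mean replicate inhibition at least 60% with every replicate also reaching 60%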;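 note: luciferase light reporting Pax8 driven TPO promoter activity; plate controls were median of neutral control wells for no effect and mitoxantrone controls for full effect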
# TROY signal inh: inhibitors of TROY-dependent NF-kB signaling. Q293 LMP1-TROYcd NF-kB luciferase reporter, 4 h. inhibition, % at 10 µM. 360,000 tested, 0.98% active;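 active = compounds whose plate-normalised and pattern-corrected inhibition of the luciferase reporter signal at the single screening dose is 50% or more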
# An asterisk follows results filed as active; · = no result shown; ! = not confirmed by another sample. Rows were chosen to be rich in hits. Some 3.2% of all compounds tested hit in one or more screens of this group.
SMILES,EWS-Fli inh,LGR2 inh,EBV LMP1 NFkB,TWEAK-Fn14 inh,PAX8 inh HTS,TROY signal inh
CCCC#Cc1ccc([C@H]2[C@H](CO)N3CCCCN(S(=O)(=O)c4ccccc4C)C[C@@H]23)cc1,13,2,·,·,-13,·
C[C@@H]1CCCCO[C@H](CN(C)C(=O)Nc2ccc(F)cc2)[C@@H](C)CN([C@@H](C)CO)C(=O)c2cc(NC(=O)NC3CCCCC3)ccc2O1,4,20,·,·,66*,·
Cc1ccc(C)c(NC(=O)COC(=O)c2cccc3c2C(=O)c2ccccc2C3=O)c1,2,2,16,12,64*,17
COc1cc([C@@H]2[C@H]3CN(C)CC=C3C(C#N)=C(N)C2(C#N)C#N)cc2c1OCO2,3,-2,-10,63*!,15,60*!
C[C@H]1CN([C@@H](C)CO)C(=O)c2cc(C#CCc3ccccc3)cnc2O[C@@H]1CN(C)Cc1cccc(F)c1,26,24,·,·,·,·
COc1ccccc1NC(=O)CSc1nc2n[nH]c(C)c2c(=N)n1-c1ccccc1Cl,·,·,20,62*,·,25
COc1ccccc1CNC(=O)C[C@@H]1CC[C@@H]2[C@H](COC[C@@H](O)CN2Cc2ccc3c(c2)OCO3)O1,3,-6,·,·,1,·
COCC(=O)N1[C@H](C#N)[C@@H](c2ccccc2C2=CCCCC2)[C@@H]1CO,2,-2,·,·,·,·
Cc1cccc(S(=O)(=O)N2C[C@H](O)COC[C@@H]3O[C@@H](CC(=O)NCCCN4CCOCC4)CC[C@H]32)c1,-7,2,·,·,-11,·
C[C@@H]1CN([C@H](C)CO)C(=O)Cc2cc(N(C)C)ccc2O[C@@H]1CN(C)Cc1ccc(C(=O)Nc2ccccc2N)cc1,8,-19,·,·,62*,·
O=C(C1CCCCC1)N1CCN(c2ncccn2)CC1,·,11,48*,8,·,11
O=C(C[C@@H]1CC[C@H]2[C@@H](COC[C@H](O)CN2CC2CCCC2)O1)NCc1ccc(Cl)cc1,14,-8,·,·,15,·
C/C=C/c1cnc2c(c1)C(=O)N([C@H](C)CO)C[C@H](C)[C@H](CN(C)C(=O)C1CCC1)O2,3,6,·,·,·,·
Cc1nc([N+](=O)[O-])c(NCCO)n1Cc1ccccc1,7,-9,5,14,-5,6
COc1cccc(C(=O)OCn2nnc3ccccc3c2=O)c1OC,-2,·,53*,10,-26,-24
Cc1noc(C)c1NC(=O)Nc1ccc2c(c1)C(=O)N([C@H](C)CO)C[C@H](C)[C@@H](CN(C)C(=O)Nc1ccc(F)cc1)O2,-7,8,·,·,-16,·
COc1ccc(CN(C)C[C@H]2Oc3c(NS(=O)(=O)c4cn(C)cn4)cccc3C(=O)N([C@H](C)CO)C[C@H]2C)cc1,10,5,·,·,3,·
O=C(C[C@@H]1CC[C@H](NS(=O)(=O)c2ccccc2)[C@H](CO)O1)NCc1ccc(Cl)c(Cl)c1,-1,3,·,·,10,·
CC(C)NC(=O)N(C)C[C@@H]1Oc2ccc(NC(=O)Cc3ccccc3)cc2CC(=O)N([C@@H](C)CO)C[C@@H]1C,-1,-13,·,·,-3,·
C[C@@H]1CCCCO[C@@H](CN(C)C(=O)Nc2ccc3c(c2)OCO3)[C@H](C)CN([C@H](C)CO)C(=O)c2cc(NC(=O)Nc3ccc(F)cc3)ccc2O1,-1,-5,·,·,36,·
O=C(/C=C/c1cccc(F)c1)N1CCc2ccccc21,·,54*,-6,15,-138,-36
CN1C(=O)c2cc(NC(=O)Nc3cccc(Cl)c3)ccc2OC[C@H]2O[C@H](CC(=O)O)CC[C@@H]21,1,-4,·,·,6,·
O=C(CCCN1C(=O)/C(=C\c2ccccc2)SC1=S)Nc1ccc(O)cc1,3,-7,9,12,77*,16
CN(C)c1cccc(/C=C(\C#N)c2ccccc2)c1,55*,12,-36,31,-51,-30
COc1ccc(-c2nnc3sc(CN4C(=O)c5ccccc5C4=O)nn23)cc1,·,·,10,93*,·,14
